Compound activity as filed in PubChem.
In the library only some 8.1% were active in any assay of this set; here they are far more common.
SW480 rereplic – inducers of DNA re-replication in SW480 colon cancer cells | SW480 DNA re-replication, Hoechst DNA content imaging, 48 h | Potency, µM (titrated, usually from 46.1 µM), without a hit: top-dose re-replication activation, actives largely listed as activators | 340,000 tested, 1.8% active | AID 624297; note: % of control where 0% means no effect; nearly all actives have a fitted effect of over 55% in size
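Image-based DNA-content assay: after two days of treatment, nuclei were labelled with the DNA dye Hoechst and imaged, and hits were compounds raising the count of nuclei showing high fluorescence intensity.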
KB-3-1 cytotox – kills parental KB-3-1 adenocarcinoma cells; 400,000 tested, 1.4% active; Potency, µM (doses to about 46.1 µM), most hits filed as cytotoxic; KB-3-1 viability, CellTiter-Glo ATP luminescence, 72 h; note: % is set by controls: 0 for no effect and ±100 for the full control effect; nearly all actives have a fitted effect of over 60% in size
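72 h, 37 °C compound treatment of KB-3-1 parental cells; CellTiter-Glo added, 10 min, luminescence read. Data corrected against DMSO-only plates and normalized before curve fitting.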
MCF10A rereplic – inducers of DNA re-replication in MCF 10A breast cells; MCF 10A DNA re-replication, Hoechst nuclear intensity, 48 h; Potency, µM (series often up to 46.1 µM), for inactives: top-dose activity, positive = re-replication, hits mostly activators; 350,000 tested, 2.9% active; AID 624296; note: % of control where 0% means no effect; nearly all actives have a fitted effect of over 50% in size
ELG1 DNA repair – ELG1-dependent DNA repair inhibition. HEK293T ELG1-luciferase reporter, luminescence, 16 h; DNA damage induced by 5-fluorouridine. Potency, µM (top dose mostly 46.1 µM), for inactives: at the top dose activity change, negative = inhibition, usual class: inhibitors. 330,000 tested, 2.3% active. AID 504467; note: % is set by controls: 0 for no effect and ±100 for the full control effect; nearly all actives have a fitted effect of over 55% in size
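Overnight (16 hr) co-exposure of 2,000 cells/well to 5-fluorouridine and compound at 37 °C preceded detection. Luciferase was quantified via ONE-Glo luminescence; loss of signal denotes inhibition.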
KB-V1 MDR tox – kills drug-selected multidrug resistant KB-V1 cells; Potency, µM (titrated, usually from 46.1 µM), most hits filed as cytotoxic; 400,000 tested, 3.4% active; KB-V1 MDR cells viability, CellTiter-Glo, 72 h; note: % is set by controls: 0 for no effect and ±100 for the full control effect; nearly all actives have a fitted effect of over 60% in size
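Cytotoxicity via CellTiter-Glo luminescence after 72 h compound exposure at 37 degrees C. Cells: drug-selected KB-V1 line, DMEM phenol-red free plus 10% FBS. Compounds tested at multiple concentrations; normalized data fitted to concentration-effect curves.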
* marks the source's active call; other numbers are inactive results; i = inactive; ? = inconclusive; . = no result shown; [ ] = dose if it differs, or a comment. Calls come from the whole dose curve; as a rule, active = well fitted curve in the direction sought with a large enough effect; inconclusive = small, poorly fitted or top-dose-only effect, or another doubt; inactive = no such curve, though single readings can be large; an effect the other way counts as inactive or inconclusive. Potency is the fitted concentration of half-maximal effect.

SMILES	SW480 rereplic	KB-3-1 cytotox	MCF10A rereplic	ELG1 DNA repair	KB-V1 MDR tox
Cn1c(CCNC(=O)c2ccco2)nc2cc([N+](=O)[O-])ccc21	-22.4%	i	-27.5%	2.0%	i
COc1ccc(CNc2ccc(S(=O)(=O)N3CCN(C)CC3)cn2)cc1OC	1.0%	i	10.5%	2.2%	i
COc1cc(NC(=O)CCn2c(=O)oc3ccccc32)cc(OC)c1OC	-24.7%	i	-20.2%	-17.1%	i
CCOC(=O)c1sc(N(Cc2ccccc2)C(=O)COC(=O)c2ccccc2O)nc1C	-1.5%	i	-69.0%	23.2%	i
CSc1nc2ccccc2cc1/C=C(\C#N)c1ccccc1	?	?	13µM*	-11.9%	?
Cc1cccn2c(=O)c3cc(C#N)c(=O)n(Cc4cccnc4)c3nc12	8.2µM*	i	2.59µM*	14.1%	i
COc1ccc(OCC(=O)N2CCc3c([nH]c4ccccc34)C2c2ccccn2)cc1 (configuration not stated)	-4.0%	i	-2.1%	?	i
CC1CCN(c2nc3ccc(C(=O)NCCCN4CCCCC4C)cc3s2)CC1 (configuration not stated)	20.6µM*	i	26.5%	?	i
N#Cc1c(Nc2ccccc2)[n+]([O-])c2ccc(Cl)cc2[n+]1[O-]	2.91µM*	?	16.2%	.	i
CC(C)CNC(=O)c1coc(=O)c(Br)c1	?	6.31µM*	20.6µM*	?	?
CCOC(=O)c1cc(-c2ccncc2)nc2c1c(C)nn2-c1ccccn1	16.3%	i	?	23.1µM*	?
Cc1ccc(C2=CC(c3ccccc3)n3ncnc3N2)c(C)c1 (configuration not stated)	-11.4%	i	9.4%	.	i
CN(C)/N=C/c1ccc(Sc2ccccc2[N+](=O)[O-])o1	12.5%	i	14.4%	3.7%	i
CCn1c(SCC#N)nc2c(c1=O)C1(CCCC1)Cc1ccccc1-2	4.2%	?	?	-15.1%	i
O=C(CSc1ccccc1C(=O)N1CCN(c2ccc([N+](=O)[O-])cc2)CC1)N1CCCC1	2.2%	?	11.2%	14.6µM*	i
CCn1c(SCC(=O)Nc2cccc(C)c2)nc2nc3c(cc2c1=O)COC(C)(C)C3	-3.2%	i	7.2%	18.3µM*	?
COc1cccc2cc(-c3cc(=O)oc4cc(C)c(OCC(C)=O)cc34)oc12	6.51µM*	?	19.8%	5.17µM*	i
COc1cc(/C=C/C(=O)OCC(=O)N2CCC(Cc3ccccc3)CC2)ccc1O	-6.7%	i	26.9%	?	i
CC(=O)c1cccc(Nc2nc3ccccc3n3cnnc23)c1	-1.7%	i	-9.5%	-12.9%	i
Cc1cc(OCC(=O)N[C@@H](Cc2ccccc2)c2nc3ccccc3[nH]2)ccc1Cl	-1.4%	i	?	?	i
Cc1cccn2c(=O)nc(SCC(=O)NCc3ccc4c(c3)OCO4)nc12	-90.5%	i	-33.5%	?	i
Cc1ccc(NC(=O)c2cccc3c2C(=O)N(C2CCCCC2)C3)cc1	-5.2%	i	?	6.9%	?
COC(=O)C1=C(C)N(CCCC(=O)O)C(=O)NC1c1ccccc1OS(=O)(=O)c1ccccc1[N+](=O)[O-] (configuration not stated)	-10.1%	i	-8.8%	.	i
COc1ccccc1CN1[C@@H](CC(=O)O)c2cc(F)ccc2S1(=O)=O	-10.0%	i	5.4%	.	i
CC(=O)c1sc(-c2ccccc2)cc1NS(=O)(=O)c1ccc(C)cc1	?	i	11.6µM*	-17.7%	?
SMILES	SW480 rereplic	KB-3-1 cytotox	MCF10A rereplic	ELG1 DNA repair	KB-V1 MDR tox
CCCCn1c(SCc2nc3ccccc3s2)nc2cc(S(N)(=O)=O)ccc21	?	i	16.0%	18.4µM*	i
COc1ccc2c(c1)c(C(=O)N/N=C/c1ccc(O)c(O)c1)c(C)n2C	-2.9%	i	0.3%	-17.8%	i
Cc1ccc(-c2c[n+](CC(=O)OCc3ccccc3)c3n2CCC3)cc1	9.2µM*	i	?	9.1%	i
Cc1cccn2c(=O)c3cc(C#N)c(=NC(=O)c4cccs4)n(CC(C)C)c3nc12	?	i	?	1.1%	i
Cc1c(/C=N/Nc2ccc(F)cc2)c(O)n(C)c(=O)c1C#N	?	i	-15.6%	5.6%	i
CC1=CC(C)(C)Nc2ccc(OC(=O)C(Cc3ccccc3)N3C(=O)c4ccccc4C3=O)cc21 (configuration not stated)	13.9%	i	?	7.5%	i
CCc1ccccc1NC(=O)CC1S/C(=N\c2nccs2)N(CC)C1=O (configuration not stated)	1.6%	i	?	-10.1%	8.2µM*
Cc1cccc(N2CCN(C(=O)C3CCN(S(=O)(=O)c4c(C)noc4C)CC3)CC2C)c1 (configuration not stated)	-2.5%	i	11.1%	20.6µM*	?
COC(=O)c1sc(S(=O)(=O)NCC(=O)O)c(C(=O)OC)c1C	-1.8%	i	1.8%	3.4%	?
CC(C)OCCCNc1ncnc2c1cnn2-c1ccccc1	5.2%	i	22.3%	?	14.6µM*
CN(C(=O)c1ccc(COc2ccccc2Cl)o1)c1ccccc1	-37.4%	i	?	?	i
C[C@H](c1ccccc1)N1C[C@H](COCc2ccccc2)Oc2cc(N3CC[C@@H](O)C3)ccc2S1(=O)=O	.	i	.	.	23.1µM*
O=C(O)c1cc(N/N=C/c2ccncc2)ccc1Cl	29.5%	i	-12.7%	-4.2%	i
N#CCSc1n[nH]c2nc3c(c(=O)n12)C1(CCCCC1)Cc1ccccc1-3	?	i	16.4µM*	?	i
CCCn1c(SCC(=O)Nc2ccccc2C(=O)OC)nc2c1c(=O)n(C)c(=O)n2C	-8.7%	i	1.5%	1.8%	5.01µM*
CN(CC1CCCN(CCc2ccc(Cl)cc2)C1)C(=O)C(=O)c1ccco1 (configuration not stated)	3.2%	i	4.6%	-13.6%	i
